Active and inactive are the calls of the source. Unless noted, how the calls were made is not given here.
Columns and labels:
[1] = test system: Wnt5a (protein binding on small-molecule microarray); assay: small molecules binding Wnt5a protein – biophysical, small-molecule microarray, 635/667 nm fluorescence, primary screen (AID 1142); settings: 635 nm fluorescence, higher = more signal;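 further: fluorescence read at 667 nm with signal to noise per printed feature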
[2] = ATP-based viability of Huh7 replicon cells – cell-based, CellTiter-Glo luminescence, basal, 48 h, cytotoxicity control for HCV replication inhibitor project, primary screen (AID 1143); settings: higher = more signal, called active from +8 up or from −8 down;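 further: Huh7 hepatoma cells carrying a hepatitis C replication reporter with no stimulus; test concentration not given here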
[3] = Pseudomonas biofilm growth suppression – PAO1 strain, BacTiter-Glo luminescence, LB-PBS, primary screen (AID 1144); settings: P. aeruginosa PAO1 biofilm, 12 h, higher = more signal
[4] = basal CRE-LacZ reporter activity in PC12 – cell-based, unstimulated, primary screen (AID 1145); settings: no forskolin, luminescence, 4.5 h, higher = more signal, called active from +8 up or from −8 down
[5] = forskolin-driven CRE-LacZ activity in PC12 – cell-based, CRE-LacZ reporter, forskolin-stimulated, primary screen (AID 1146); settings: luminescence, 4.5 h, higher = more signal, called active from +8 up or from −8 down;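 further: PC12 cells with 6xCRE LacZ reporter stimulated by forskolin 10 µM; beta-galactosidase reporter signal reflecting CREB driven transcription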
[6] = target: Streptavidin (Streptomyces avidinii) (UniProt P22629); assay: compounds binding control protein streptavidin – biophysical, small-molecule microarray, 635/667 nm fluorescence, artefact control for SMM compound annotation, primary screen (AID 1147); settings: higher = more signal;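 further: signal reflects streptavidin binding to arrayed compounds as a control protein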
Streptavidin (Streptomyces avidinii), sequence (P22629 whole entry, looked up): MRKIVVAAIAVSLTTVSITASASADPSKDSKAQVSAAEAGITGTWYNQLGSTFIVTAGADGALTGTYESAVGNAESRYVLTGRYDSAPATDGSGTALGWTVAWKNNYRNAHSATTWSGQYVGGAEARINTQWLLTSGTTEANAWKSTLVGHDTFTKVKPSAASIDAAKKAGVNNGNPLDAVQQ

[7] = probe aInhba binding on compound microarray – biochemical, small-molecule microarray, 635/667 nm fluorescence, primary screen (AID 1148); settings: higher = more signal;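 further: score merges 667nm spot fluorescence with signal-to-noise for antibody binding to printed compounds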
[8] = target: Torsin-1A (Homo sapiens) (UniProt O14656); assay: TOR1A wild-type binding on microarray – cell lysate, small-molecule microarray, lysate, 635/667 nm, primary screen (AID 1149); settings: COS7 hTOR1A-WT lysate, 635 nm fluorescence, higher = more signal
Torsin-1A (Homo sapiens), sequence (O14656 whole entry, looked up): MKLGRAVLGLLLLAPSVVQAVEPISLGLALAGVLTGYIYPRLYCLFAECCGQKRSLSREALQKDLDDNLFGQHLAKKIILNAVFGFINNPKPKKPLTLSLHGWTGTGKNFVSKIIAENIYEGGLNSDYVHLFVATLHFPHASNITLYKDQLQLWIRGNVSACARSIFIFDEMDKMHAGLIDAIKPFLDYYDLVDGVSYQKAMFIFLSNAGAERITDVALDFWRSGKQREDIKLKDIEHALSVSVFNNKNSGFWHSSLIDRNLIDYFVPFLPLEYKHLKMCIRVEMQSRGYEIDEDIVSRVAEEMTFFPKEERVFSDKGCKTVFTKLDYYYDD

[9] = target: Torsin-1A (Homo sapiens) (UniProt O14656); assay: torsin A mutant lysate binding on microarrays – cell lysate, small-molecule microarray, COS7 lysate, 635/667 nm fluorescence, primary screen (AID 1150); settings: COS7 hTOR1A mutant lysate, 635 nm fluorescence, higher = more signal;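 further: score pools 667 nm emission and signal to noise measuring lysate protein binding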
[10] = test system: Sonic hedgehog protein (Shh); assay: Sonic hedgehog microarray binding compounds – biochemical, small-molecule microarray, 635/667 nm fluorescence, primary screen (AID 1151); settings: 635 nm fluorescence, higher = more signal;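 further: Shh protein binding to compounds spotted on small-molecule microarray slides; score combines spot fluorescence intensity with signal-to-noise across triplicate slides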
[11] = optical density shifts of acrAB sulA E. coli – strain DRC41, OD650, 48 h, E. coli filamentation inducer project, primary screen (AID 1152); settings: higher = more signal, called active from +8 up or from −8 down;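 further: E. coli MC1000 strain DRC41 lacking acrAB efflux pump and sulA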
[12] = probe aLefty1 binding on compound microarray – biochemical, small-molecule microarray, 635/667 nm fluorescence, primary screen (AID 1153); settings: higher = more signal;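 further: score merges spot fluorescence with signal-to-noise ratio from the scanned slide images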
[13] = plasmodial surface anion channel blockers, osmotic lysis – cell-based, P. falciparum Indochina, OD700, 1 h, primary screen (AID 1154); settings: P. falciparum Indochina infected RBC osmotic lysis, higher = more signal, called active from +8 up or from −8 down
[14] = plasmodial surface anion channel blockers, osmotic lysis – cell-based, P. falciparum Indochina, OD700, 2 h, primary screen (AID 1155);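 further: lysis reports solute entry through the parasite surface anion channel PSAC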; settings: P. falciparum Indochina infected erythrocytes, higher = more signal, called active from +8 up or from −8 down
[15] = changes in parasitized red cell lysis, either direction – P. falciparum Indochina, OD700, 3 h, PSAC antagonist project, primary screen (AID 1156); settings: P. falciparum-infected erythrocytes, osmotic lysis, higher = more signal, called active from +8 up or from −8 down
[16] = plasmodial surface anion channel blockers, osmotic lysis – cell-based, P. falciparum Indochina, OD700, 18 h, primary screen (AID 1157); settings: P. falciparum Indochina infected erythrocytes, osmotic lysis OD700, 18 h; higher = more signal, called active from +8 up or from −8 down
[17] = S6 kinase pathway phospho-S6 level changes – cell-based, A549, cytoblot, luminescence, serum-stimulated, primary screen (AID 1158); settings: 5 h, higher = more signal;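 further: serum-stimulated A549 lung adenocarcinoma cells; signal is phosphorylated S6 detected by cytoblot immunostaining with HRP secondary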
[18] = target: NADPH oxidase 2 (Homo sapiens) (UniProt P04839); assay: compounds shifting NOX2 Amplex Red fluorescence – cell-based, HEK293-NOX2, PMA-stimulated, NOX inhibitor project, primary screen (AID 1159); settings: 45 min, higher = more signal, called active from +8 up or from −8 down; further: test concentration not given here
NADPH oxidase 2 (Homo sapiens), sequence (P04839 whole entry, looked up): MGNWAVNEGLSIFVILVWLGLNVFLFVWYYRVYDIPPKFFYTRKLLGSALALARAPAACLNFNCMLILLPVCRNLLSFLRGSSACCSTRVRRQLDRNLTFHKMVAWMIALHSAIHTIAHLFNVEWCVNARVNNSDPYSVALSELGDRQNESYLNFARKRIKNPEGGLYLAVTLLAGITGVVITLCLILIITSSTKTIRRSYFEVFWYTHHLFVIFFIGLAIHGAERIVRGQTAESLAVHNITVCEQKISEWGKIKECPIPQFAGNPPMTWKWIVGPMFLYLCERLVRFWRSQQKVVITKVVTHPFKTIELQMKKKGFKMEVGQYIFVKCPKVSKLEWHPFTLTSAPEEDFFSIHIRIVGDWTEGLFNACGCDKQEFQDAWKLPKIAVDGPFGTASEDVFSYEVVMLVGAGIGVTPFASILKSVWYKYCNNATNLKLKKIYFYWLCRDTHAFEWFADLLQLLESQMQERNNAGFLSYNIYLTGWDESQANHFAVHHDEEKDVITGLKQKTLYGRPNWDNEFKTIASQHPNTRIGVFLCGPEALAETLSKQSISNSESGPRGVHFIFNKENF

[19] = target: NADPH oxidase 4 (Homo sapiens) (UniProt Q9NPH5); assay: compounds shifting NOX4 Amplex Red fluorescence – cell-based, HEK293-NOX4, tetracycline-induced, NOX inhibitor project, primary screen (AID 1160); settings: HEK293-NOX4, Amplex Red H2O2 fluorescence, 45 min; higher = more signal, called active from +8 up or from −8 down
NADPH oxidase 4 (Homo sapiens), sequence (Q9NPH5 whole entry, looked up): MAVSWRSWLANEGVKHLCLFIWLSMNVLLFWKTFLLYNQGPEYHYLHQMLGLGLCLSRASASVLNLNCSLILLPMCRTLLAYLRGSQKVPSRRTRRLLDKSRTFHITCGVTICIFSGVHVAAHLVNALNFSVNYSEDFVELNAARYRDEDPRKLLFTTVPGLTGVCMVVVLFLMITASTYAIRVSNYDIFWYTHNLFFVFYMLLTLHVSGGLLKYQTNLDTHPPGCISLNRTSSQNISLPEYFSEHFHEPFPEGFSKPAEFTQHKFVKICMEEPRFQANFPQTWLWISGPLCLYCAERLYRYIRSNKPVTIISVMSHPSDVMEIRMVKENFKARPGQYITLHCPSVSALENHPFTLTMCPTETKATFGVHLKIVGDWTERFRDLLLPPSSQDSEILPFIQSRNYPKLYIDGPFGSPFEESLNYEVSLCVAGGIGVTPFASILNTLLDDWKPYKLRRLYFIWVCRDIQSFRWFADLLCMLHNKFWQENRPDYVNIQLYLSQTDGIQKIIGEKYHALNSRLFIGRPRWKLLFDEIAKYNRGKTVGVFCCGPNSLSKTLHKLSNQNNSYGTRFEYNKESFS

[20] = target: NADPH oxidase 5 (Homo sapiens) (UniProt Q96PH1); assay: compounds shifting NOX5 Amplex Red fluorescence – cell-based, HEK293-NOX5, NOX inhibitor project, primary screen (AID 1161); settings: HEK293-NOX5, ionomycin, 45 min, higher = more signal
NADPH oxidase 5 (Homo sapiens), sequence (Q96PH1 whole entry, looked up): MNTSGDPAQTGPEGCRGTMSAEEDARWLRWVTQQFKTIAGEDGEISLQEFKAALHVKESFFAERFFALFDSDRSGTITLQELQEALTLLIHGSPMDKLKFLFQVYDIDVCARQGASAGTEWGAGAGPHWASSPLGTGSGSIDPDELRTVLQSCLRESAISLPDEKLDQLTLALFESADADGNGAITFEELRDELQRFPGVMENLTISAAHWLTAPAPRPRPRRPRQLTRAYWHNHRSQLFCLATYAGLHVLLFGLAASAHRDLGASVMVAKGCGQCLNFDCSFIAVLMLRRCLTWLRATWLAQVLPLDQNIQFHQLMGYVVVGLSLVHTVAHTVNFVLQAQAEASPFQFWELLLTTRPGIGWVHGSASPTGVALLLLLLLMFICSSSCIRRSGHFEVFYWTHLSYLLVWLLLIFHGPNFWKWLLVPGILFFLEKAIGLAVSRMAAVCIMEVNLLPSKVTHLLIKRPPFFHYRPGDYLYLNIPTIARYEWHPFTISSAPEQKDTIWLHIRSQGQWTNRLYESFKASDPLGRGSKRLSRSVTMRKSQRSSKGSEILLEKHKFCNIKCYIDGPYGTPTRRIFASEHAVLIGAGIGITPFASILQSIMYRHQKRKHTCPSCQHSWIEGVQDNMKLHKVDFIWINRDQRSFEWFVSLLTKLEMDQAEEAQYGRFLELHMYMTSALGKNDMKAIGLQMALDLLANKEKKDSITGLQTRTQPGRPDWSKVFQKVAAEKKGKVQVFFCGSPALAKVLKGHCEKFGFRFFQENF

SMILES	composite z-score [1]	z-score [2]	z-score [3]	z-score [4]	z-score [5]	composite z-score [6]	composite z-score [7]	composite z-score [8]	composite z-score [9]	composite z-score [10]	z-score [11]	composite z-score [12]	z-score [13]	z-score [14]	z-score [15]	z-score [16]	z-score [17]	z-score [18]	z-score [19]	z-score [20]
COc1ccc([Si](C)(C)[C@@H]2[C@@H](CC(=O)N3CCC[C@H]3CO)O[C@]3(C(=O)N(Cc4ccc(N5C(=O)c6cccc7cccc5c67)cc4)c4ccccc43)[C@H]2C)cc1	0.761	-4.78 (inactive)	-0.489 (inactive)	0.995 (inactive)	-0.0202 (inactive)	0.0541	0.0184	0.344	0.72	2.06	1.13 (inactive)	-0.0984	5.77 (inactive)	1.71 (inactive)	1.06 (inactive)	0.918 (inactive)	0.486	3.1 (inactive)	1.37 (inactive)	4.38
C=CCOC(=O)[C@H]1[C@@H]2C(=O)O[C@@H](c3ccccc3)[C@@H](c3ccccc3)N2[C@@H](c2ccc(OCCOC(=O)[C@H]3C[C@H]4C(=O)N[C@@H](Cc5ccccc5)C(=O)N4[C@H]3c3ccc(O)cc3)cc2)[C@]12C(=O)Nc1ccc(I)cc12	0.72	-0.918 (inactive)	-0.707 (inactive)	1.09 (inactive)	0.204 (inactive)	0.133	-0.0567	0.586	0.691	2.32	-0.783 (inactive)	-0.0162	4.04 (inactive)	2.09 (inactive)	0.28 (inactive)	1.06 (inactive)	-0.481	2.07 (inactive)	1.18 (inactive)	2.35
CN1C(=O)C2C=CC(C(O)C3CCCCC3)N(N3CCCCC3)C2C1=O (stereo not given)	0.341	0.505 (inactive)	-0.416 (inactive)	-0.326 (inactive)	0.158 (inactive)	0.842	0.268	0.221	0.579	0.875	-0.898 (inactive)	0.493	0.0569 (inactive)	0.257 (inactive)	0.42 (inactive)	1.27 (inactive)	-0.659	-0.407 (inactive)	0.674 (inactive)	-0.23
CC1CC/C=C\[C@H]2OC34C=CCN(CCN5CCOCC5)C(=O)[C@H]3N(CCO)C(=O)[C@@H]4C2C(=O)O1 (stereo not given in full)	-0.249	-0.894 (inactive)	0.463 (inactive)	-0.216 (inactive)	-0.626 (inactive)	-0.638	-0.178	0.161	0.213	-0.636	0.413 (inactive)	0.213	3.04 (inactive)	0.397 (inactive)	-0.174 (inactive)	0.38 (inactive)	-0.0354	0.994 (inactive)	0.221 (inactive)	2.07
Cc1ccc(S[C@]2(C(=O)NCc3ccccc3)CC(=O)N(C(C)C)[C@@H]2c2ccc(CO)cc2I)cc1	0.292	-1.11 (inactive)	0.201 (inactive)	0.208 (inactive)	1.95 (inactive)	-0.505	0.0028	-0.0397	-0.609	-1.37	0.0841 (inactive)	0.33	5.42 (inactive)	1.19 (inactive)	0.121 (inactive)	0.301 (inactive)	0.0741	2.05 (inactive)	-1.1 (inactive)	-0.199
CCOC(=O)C[C@H]1[C@H](OC(=O)c2ccccc2-c2ccccc2)[C@@H](NC(=O)CC(C)C)c2cc(OCCCO)ccc2N1C(=O)c1ccc2ccccc2n1	0.0056	-0.431 (inactive)	1.51 (inactive)	8.37 (active)	0.724 (inactive)	0.543	-0.016	0.0167	0.0401	0.196	-0.518 (inactive)	-0.192	11.9 (active)	1.64 (inactive)	-0.0722 (inactive)	0.598 (inactive)	-0.577	-0.274 (inactive)	1.15 (inactive)	1.51
O=C1OCCC=C[C@H]2OC34C=CCN(c5ccc(Cl)cc5)C(=O)[C@H]3N(CCCCCO)C(=O)[C@@H]4C12 (stereo not given in full)	-0.244	-0.091 (inactive)	-0.622 (inactive)	0.187 (inactive)	-0.382 (inactive)	-0.654	-0.0986	0.0095	1.05	0.58	1.81 (inactive)	0.211	2.21 (inactive)	0.355 (inactive)	1.63 (inactive)	0.795 (inactive)	0.0411	1.69 (inactive)	0.747 (inactive)	2.35
CCCCC(CC)C(O)C1C=CC2C(=O)N(c3ccccc3)C(=O)C2N1Nc1ccc([N+](=O)[O-])cc1 (stereo not given)	0.382	-0.728 (inactive)	0.00163 (inactive)	0.285 (inactive)	-0.0973 (inactive)	1.41	0.32	0.202	0.923	-0.277	-0.999 (inactive)	0.602	3.19 (inactive)	0.724 (inactive)	0.369 (inactive)	0.487 (inactive)	-0.429	-0.441 (inactive)	-1.6 (inactive)	-1.33
C=C(CCCC)C(=O)CC[C@@H](OC(=O)c1cccnc1)c1ccccc1OCCO	0.047	-1.55 (inactive)	-0.325 (inactive)	4.16 (inactive)	1.04 (inactive)	-0.368	-0.128	0.417	0.781	1.76	0.225 (inactive)	-0.101	22.3 (active)	5.38 (inactive)	0.88 (inactive)	0.871 (inactive)	0.315	-1.73 (inactive)	-0.158 (inactive)	-1.44
C=CCOC(=O)[C@@H]1[C@H]2C(=O)O[C@H](c3ccccc3)[C@H](c3ccccc3)N2[C@H](c2ccc(OCCOC(=O)[C@H]3C[C@H]4C(=O)N[C@@H](CC(C)C)C(=O)N4[C@H]3c3ccc(O)cc3)cc2)[C@@]12C(=O)Nc1ccc(I)cc12	0.504	-0.141 (inactive)	0.0488 (inactive)	0.277 (inactive)	-1.14 (inactive)	0.324	-0.102	1.33	1.33	1.97	0.715 (inactive)	0.0278	2.42 (inactive)	1.47 (inactive)	0.946 (inactive)	0.792 (inactive)	0.171	1.75 (inactive)	1.66 (inactive)	1.36
C=C[C@@H](C)[C@H](OC(=O)Nc1ccc(SC)cc1)c1ccc(OCCO)cc1	-0.403	-0.957 (inactive)	-1.37 (inactive)	0.861 (inactive)	-0.97 (inactive)	-0.936	-0.259	-0.582	0.695	0.182	-0.605 (inactive)	-0.33	27.9 (active)	12 (active)	3.4 (inactive)	1.75 (inactive)	2.17	-0.329 (inactive)	-0.14 (inactive)	-0.18
CCOC(=O)C1=CC[C@@H](c2ccc([N+](=O)[O-])cc2)N(S(=O)(=O)c2ccc(C)cc2)[C@H]1c1ccccc1	0.503	-1.36 (inactive)	-0.41 (inactive)	0.182 (inactive)	0.147 (inactive)	1.57	0.165	0.149	0.763	1.39	-0.785 (inactive)	0.206	2.13 (inactive)	1.6 (inactive)	0.106 (inactive)	0.903 (inactive)	-0.543	1.46 (inactive)	1.1 (inactive)	1.43
COc1ccc(C(O)C2C=CC3C(=O)N(c4ccccc4)C(=O)C3N2Nc2ccc(C#N)cc2)c2ccccc12 (stereo not given)	0.0756	-0.127 (inactive)	-0.856 (inactive)	-0.143 (inactive)	0.976 (inactive)	2.49	0.442	0.109	0.917	-0.149	-1.2 (inactive)	0.481	9.06 (active)	2.06 (inactive)	0.361 (inactive)	1.44 (inactive)	-1.03	-1.44 (inactive)	-3.09 (inactive)	-2.29
CC(C)CNC(=O)[C@@H]1c2ccccc2C(=O)N(Cc2cc(F)cc(C(F)(F)F)c2)[C@H]1c1ccc(CO)cc1	0.342	-0.959 (inactive)	0.96 (inactive)	0.001 (inactive)	-0.372 (inactive)	0.111	0.117	0.71	0.192	0.465	2.9 (inactive)	0.0571	2.62 (inactive)	0.649 (inactive)	1.27 (inactive)	-0.111 (inactive)	0.207	-0.453 (inactive)	0.967 (inactive)	0.52
CC(C)C(O)C1C=CC2C(=O)N(C)C(=O)C2N1Nc1ccccc1 (stereo not given)	0.361	1.03 (inactive)	-1.04 (inactive)	0.0535 (inactive)	-0.0784 (inactive)	0.53	0.85	0.378	0.597	-0.361	-0.532 (inactive)	0.124	-0.162 (inactive)	1.18 (inactive)	0.448 (inactive)	0.778 (inactive)	-0.679	-1.43 (inactive)	-3.72 (inactive)	-2.93
[N-]=[N+]=NCc1ccccc1C[C@]1(C(=O)NCC(O)CO)N=C(c2ccc(OCCCO)cc2)O[C@H]1c1ccccc1CN=[N+]=[N-] (stereo not given in full)	0.493	-4.68 (inactive)	-0.998 (inactive)	0.447 (inactive)	-1.32 (inactive)	0.661	0.404	0.408	1.09	-0.881	-0.0074 (inactive)	0.865	19.3 (active)	2.49 (inactive)	1.81 (inactive)	-0.481 (inactive)	1.67	-1.97 (inactive)	-2.19 (inactive)	-1.41
C=CC[C@H](OC(=O)Nc1ccc(OC)cc1)c1ccc(O)c2ccccc12	0.49	-4.26 (inactive)	-1.4 (inactive)	0.935 (inactive)	5.57 (inactive)	0.855	0.0275	0.51	0.696	1.66	-0.326 (inactive)	0.122	5.07 (inactive)	0.919 (inactive)	-0.0585 (inactive)	0.328 (inactive)	-0.93	-6.04 (inactive)	-1.58 (inactive)	-0.343
